Compound activity as filed in PubChem BioAssay.
KKLEB tox: reduces viability of KKLEB cystic fibrosis airway cells | KKLEB CF airway cells viability, ATPlite luminescence, overnight; stronger effect = lower value; cells stimulated with P. aeruginosa culture filtrate | activity change (cytotoxicity), % at 5 µM | actives 0.36% (n = 360,000) | AID 602141;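 active = corrected activity change at or below -50% at 5 µM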
Peg3 prom inh-1: reduces Peg3 promoter-driven luciferase expression in HeLa; HeLa PEG-Prom luciferase reporter, luminescence, overnight; inhibition, % at 20 µM; actives 1.7% (n = 360,000);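 active = inhibition of at least 50% at 20 µM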
Shn3 inh set2: reduces Shn3 3'UTR luciferase signal in osteoblasts; Clone20 osteoblast Shn3 3'UTR firefly luciferase, 24 h; inhibition, % at 12.5 µM; actives 0.52% (n = 360,000); AID 588674;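 active = mean inhibition of at least 75% with every replicate also reaching 75%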
EBV LMP1 NFkB: Epstein-Barr LMP1 NF-kappaB reporter inhibition; LMP1-induced NF-kappaB luciferase reporter cells, luminescence; inhibition, % at 12.5 µM; actives 0.69% (n = 350,000); AID 504558; in the data active = inhibition above about 41%
MITF TRPM1 inh: MITF TRPM1 promoter inhibition in SK-MEL-5 cells; actives 0.83% (n = 330,000); SK-MEL-5 TRPM1 promoter luciferase, 24 h; inhibition, % at 12.5 µM; AID 488899;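 active = mean inhibition across replicates of 60% or more, whatever share of single replicates reaches that level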
CF NFkB inh: blocks PAF-induced NF-kB reporter in cystic fibrosis cells | KKLEB NF-kB-GFP reporter, GFP fluorescence overnight | inhibition, % at 5 µM | actives 0.86% (n = 360,000) | AID 588850;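 active = at least 50% inhibition at 5 µM, scaled per plate between neutral and stimulator controls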;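 also: PAF is a Pseudomonas aeruginosa culture filtrate used as stimulus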
Peg3 prom inh-2: confirmation of Peg3 promoter inhibitors; HeLa PEG-Prom luciferase reporter, luminescence, overnight; shares compounds with Peg3 prom inh-1; inhibition, % at 20 µM; actives 84% (n = 1,300);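 active = at 20 µM dose, 40% or more inhibition averaged across four replicates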
Each line names hits and unclear results; the compound was inactive in the other large screens (follow-up assays come after a bar, where shown). Sampled rows, rich in hits. Any-hit rate of the full collection: about 2.9%.

COc1ccc(-n2nnnc2C(C2CC2)N2CCC(n3c(=O)[nH]c4ccccc43)CC2)cc1 (stereo unspecified)	Peg3 prom inh-1 58.4 (no result: EBV LMP1 NFkB, MITF TRPM1 inh) | Peg3 prom inh-2 58.3
CN1CCc2cc3c(cc2C1)OCO3	none
c1ccc(-c2cc(-c3ccccc3)[n+](-c3ccccc3)c(-c3ccccc3)c2)cc1	Peg3 prom inh-1 110.5, MITF TRPM1 inh 92.4 | Peg3 prom inh-2 87.0
O=[N+]([O-])c1[nH]cnc1Br	none
CC(=O)OC1CC2(O)C3CCC4CC(O)CCC4(C)C3CCC2(C)C1C1=CC(=O)OC1 (stereo unspecified)	Peg3 prom inh-1 97.4, EBV LMP1 NFkB 72.2, MITF TRPM1 inh 71.2, CF NFkB inh 89.6 | Peg3 prom inh-2 98.5
c1coc(CN2Cc3ccccc3-n3nncc3C2)c1	none (no result: MITF TRPM1 inh)
COc1cc2c(c(OC)c1OC)-c1ccc(O)c(=O)cc1[C@@H](NC(C)=O)CC2	none
CN(CC1COc2ccccc2O1)c1nc(-c2cccnc2)nc2ccccc12 (stereo unspecified)	Peg3 prom inh-1 50.8
CN1CCc2cc3c(c4c2C1Cc1ccccc1-4)OCO3 (stereo unspecified)	Peg3 prom inh-1 70.8 | Peg3 prom inh-2 inactive
O=C1NCN(c2ccccc2)C12CCN(C(c1cccc3ccccc13)c1nnnn1-c1ccc3c(c1)OCCO3)CC2 (stereo unspecified)	none (no result: EBV LMP1 NFkB, MITF TRPM1 inh)
COc1ccc(C(c2nnnn2C(C)(C)C)N2CCC3(CC2)C(=O)NCN3c2ccccc2)cc1 (stereo unspecified)	none (no result: EBV LMP1 NFkB, MITF TRPM1 inh)
COc1ccc(CNCCc2c(C)[nH]c3ccc(OC(F)(F)F)cc23)c(OC)c1	Peg3 prom inh-1 99.4, Shn3 inh set2 89.6, MITF TRPM1 inh 92.2 | Peg3 prom inh-2 99.0
Cc1cc(C(=O)OC(C)C(=O)Nc2ccccc2)c(C)n1C1CC1 (stereo unspecified)	none (no result: MITF TRPM1 inh)
CC(C)(C)n1nnnc1C(c1cccc2ccccc12)N1CCC2(CC1)C(=O)NCN2c1ccccc1 (stereo unspecified)	none (no result: EBV LMP1 NFkB, MITF TRPM1 inh)
Cc1ccc(-c2cc(-c3ccc(C)cc3)[n+](-c3ccccc3)c(-c3ccc(C)cc3)c2)cc1	Peg3 prom inh-1 80.2, Shn3 inh set2 94.2, EBV LMP1 NFkB 44.5, MITF TRPM1 inh 102.2 | Peg3 prom inh-2 94.1
Cc1ccc(C(O)(c2ccc(C)c(C)c2)C2CN3CCC2CC3)cc1C (stereo unspecified)	Peg3 prom inh-1 98.1, MITF TRPM1 inh 82.5
CCCCCCn1c(=O)c(C(=O)Nc2cnccn2)c(O)c2ccccc21	MITF TRPM1 inh 72.7
Cc1cccc(-n2c(/C=C/c3ccc([N+](=O)[O-])o3)nc3ccccc3c2=O)c1	Peg3 prom inh-1 85.7, EBV LMP1 NFkB 84.4, MITF TRPM1 inh 86.1
Cc1cc(C)c(C)c(C(O)(C(=O)O)c2ccccc2)c1 (stereo unspecified)	none (no result: MITF TRPM1 inh)
COc1cc(O)c2c(c1)/C=C/C[C@H](O)[C@H](O)C(=O)CCC[C@H](C)OC2=O	none (no result: EBV LMP1 NFkB, MITF TRPM1 inh)
O=c1c2ccccc2nc(/C=C/c2ccccc2)n1-c1ccc(O)cc1	none
COc1ccc(N=Cc2c(O)n(Cc3ccccc3)c(=S)[nH]c2=O)c(OC)c1	Peg3 prom inh-1 54.2
O=c1c2ccccc2nc(/C=C/c2ccc([N+](=O)[O-])o2)n1-c1ccc(O)cc1	Peg3 prom inh-1 103.2, Shn3 inh set2 97.8, EBV LMP1 NFkB 86.0, MITF TRPM1 inh 94.0
COc1cc2c(c(OC)c1OC)-c1ccc(O)cc1[C@@H](NC(C)=O)CC2	MITF TRPM1 inh 65.1
COc1cccc2c1C(=O)c1c(O)c3c(c(O)c1C2=O)CC(O)(C(C)=NO)CC3OC1CC(N)C(O)C(C)O1 (stereo unspecified)	Peg3 prom inh-1 98.9, EBV LMP1 NFkB 41.6, MITF TRPM1 inh 70.1 | Peg3 prom inh-2 99.2
C[n+]1c(-c2ccccc2)cc(-c2ccc(Cl)cc2)cc1-c1ccccc1	none
CCCCCn1c(=O)c(C(=O)Nc2ccccn2)c(O)c2ccccc21	none
COC(=O)C1=C(c2ccc(OCc3ccccc3)cc2)C[C@@H]2CC[C@H]1N2C(=O)NCc1ccc(F)cc1	none (no result: MITF TRPM1 inh)
Cc1cc(-c2ccccc2)cc(C)[n+]1Cc1ccccc1	none
